The structures appear in SMILES notation. The whole screen tested about 320,000 compounds, of which about 2,200 (0.69%) were called active. Only a selection was taken, and actives are over-represented in it overall. Unmarked numbers belong to inactive results. No stated cut-off is given here; in the data, active means inhibition above about 43%; inactive means the rest.

Prolyl endopeptidase-like (Homo sapiens), sequence (Q4J6C6 whole entry, looked up): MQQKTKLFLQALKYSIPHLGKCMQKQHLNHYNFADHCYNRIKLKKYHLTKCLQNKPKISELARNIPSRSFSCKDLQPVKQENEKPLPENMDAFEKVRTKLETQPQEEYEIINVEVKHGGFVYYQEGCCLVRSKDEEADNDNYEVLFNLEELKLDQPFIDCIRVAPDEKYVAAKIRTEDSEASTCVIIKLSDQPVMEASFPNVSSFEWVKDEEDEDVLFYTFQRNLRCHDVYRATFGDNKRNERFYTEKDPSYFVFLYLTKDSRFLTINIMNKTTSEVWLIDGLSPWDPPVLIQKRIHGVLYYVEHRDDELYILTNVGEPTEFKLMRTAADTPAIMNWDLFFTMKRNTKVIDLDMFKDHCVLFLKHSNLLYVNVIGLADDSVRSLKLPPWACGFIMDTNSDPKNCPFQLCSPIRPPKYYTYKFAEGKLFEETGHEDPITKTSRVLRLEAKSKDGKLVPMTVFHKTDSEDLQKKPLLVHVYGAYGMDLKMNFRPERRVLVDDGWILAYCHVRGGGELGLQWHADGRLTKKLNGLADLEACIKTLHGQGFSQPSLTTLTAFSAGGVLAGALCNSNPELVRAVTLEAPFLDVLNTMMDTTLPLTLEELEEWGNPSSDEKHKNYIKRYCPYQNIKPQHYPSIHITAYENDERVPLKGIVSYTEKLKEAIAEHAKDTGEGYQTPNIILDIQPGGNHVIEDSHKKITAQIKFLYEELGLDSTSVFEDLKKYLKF

The experiment has as its target Prolyl endopeptidase-like (Homo sapiens) (UniProt Q4J6C6). Description: human PREPL activity-probe blockers – biochemical, fluorescence polarization, primary screen (AID 2751).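 Further: 0% = enzyme with DMSO and 100% = wells lacking enzyme.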 The note with it: recombinant PREPL, fluorescence polarization activity-based probe; at 5.96 µM; stronger effect = higher value.
`Cc1ccc(CN(CC(=O)NCC2CCCO2)S(=O)(=O)c2ccc(C)cc2)cc1` (configuration not stated): the inhibition is -1.14%.
For `O=C(OCC1O[C@@H](OC(=O)c2cc(O)c(O)c(O)c2)[C@@H](OC(=O)c2cc(O)c(O)c(O)c2)[C@@H](OC(=O)c2cc(O)c(O)c(O)c2)[C@@H]1OC(=O)c1cc(O)c(O)c(O)c1)c1cc(O)c(O)c(O)c1` (some centres not stated), the inhibition is 87.5% (active).
As for `COc1ccc(/C=C(\NC(=O)c2ccc(OCC(C)C)cc2)C(=O)OCc2ccco2)cc1`, the inhibition was -0.54%.
On to `Oc1c(CN2CCN(c3ccc(F)cc3)CC2)cc(Cl)c2cccnc12`, for which the inhibition is 53.5% (active).
Next, `COC(=O)C1=CN(c2ccc(F)c(F)c2)C=C(C(=O)OC)C1c1ccc([N+](=O)[O-])cc1`: -1.25%; `COC(=O)C1CCN(C(=O)c2cc(=O)[nH]c3ccccc23)CC1`: -5.95%.
Next, `O=C(OCC(=O)N1CCc2ccccc21)c1ccc([N+](=O)[O-])cc1`: 18%.
Next, `O=C(OCC(=O)N1CCN(c2ccccc2)CC1)c1ccc([N+](=O)[O-])s1`: 54.8% (active); `CC1CCN(C(=O)c2ccc(CSc3ccc(Cl)cc3)cc2)CC1`: 18.7%.
With `O=C(NNc1c2ccccc2nc2ccccc12)c1cc2ccccc2cc1O`, the inhibition was 68.7% (active).
In the case of `O=C1NC(Cc2ccc(O)cc2)c2nc3ccc(Cl)cc3c(=O)n2-c2ccccc21` (configuration not stated) it was 12.8%.
Regarding `CCn1c(=S)sc2c(=O)n(CC(=O)Nc3ccc(OC)cc3)c(C)nc21`, the inhibition was 7.88%.
In the case of `COC(=O)Cc1nc2ccccc2[nH]1` it was 47.1% (active); in that of `Cc1ccc(C(C)NC(=O)Cn2nc(C)c([N+](=O)[O-])c2C)cc1` (configuration not stated), 11.6%.
Next, `Cc1ccsc1/C=C1\SC(N2CCOCC2)=NC1=O`: 5.64%.
Take `CC(Sc1nc2c([nH]c3ccccc32)c(=O)n1C)c1ccccc1` (configuration not stated): the inhibition is -0.13%.
As for `N#C/C(=C/c1ccc(N2CCOCC2)o1)C(=O)N1CCOCC1`, the inhibition is 7.19%.
In the case of `COc1ccc(C(=O)COC(=O)c2ccc([N+](=O)[O-])s2)cc1OC` it was 34.6%; in that of `Cc1ccc(/C=N/NC(=O)c2cc3ccccc3cc2O)o1`, 13.4%; in that of `COc1ccc(CC(=O)N[C@@H](CCSC)c2nc3ccccc3[nH]2)cc1`, 5.96%.
In the case of `Cc1snc(SCc2c(F)cccc2Cl)c1C#N` it was 10%.
Take `COc1cccc2c1OCC(C(=O)NCc1ccc(Cl)cc1Cl)=C2`: the inhibition is -4.06%.
As to `Cc1ccccc1OCC(=O)Nc1ccc2c(c1)ncn2C`, the inhibition was 8.18%.
As to `Clc1cccc(CN2COc3c(cc(Cl)c4cccnc34)C2)c1`, the inhibition is 2.86%.
Consider `CCN(CC)c1ccc2cc(C(N)=O)/c(=N\NC(=O)c3ccncc3)oc2c1`, for which the inhibition was 48.4% (active).
In the case of `Cc1nn(CC(=O)Nc2ccc3c(c2)nc(CN2CCCCC2)n3C)c(=O)c2ccccc12` it was 1.33%; in that of `CC(CNc1ccc([N+](=O)[O-])cc1)NC(=O)c1ccccc1Br` (configuration not stated), 4.76%.

(Values after PubChem BioAssay AID2751 (The Scripps Research Institute Molecular Screening Center, 2010).)
